Source: PubChem
FAS-TE inh – blocks the thioesterase domain of human fatty acid synthase. P49327. AID 602261. 0.67% of 360,000 active. recombinant FAS-TE, OMFH fluorogenic substrate, fluorescence endpoint. inhibition, % at 15 µM;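 active means compounds whose normalised, plate-corrected inhibition of enzyme fluorescence in the single-dose primary screen is 50% or more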;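 further: 0% = DMSO with enzyme and 100% = substrate without enzyme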
SMARCA2 activ – activators of SMARCA2 function | MG213 cells, MMTV-luciferase reporter, dexamethasone, overnight | activation, % at 9.1 µM | 1% of 370,000 active | AID 652017; in the data active means activation above about 7.8%;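 further: 0% = vehicle wells and 100% = reference activator wells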
GAA850 FXN act – increases GAA850 frataxin promoter reporter activity | AID 540364 | 0.56% of 360,000 active | HEK293 lucGAA850 FXN promoter luciferase reporter, 24 h; percent of 10 µM SAHA response | activation, % at 6 µM;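 active means activation above the average of all compounds screened plus 3 SD, cutoff fixed separately per campaign, cut at about 7.5% in these data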;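 further: 0% = DMSO wells and 100% = 10 µM SAHA wells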
proKLK7 act – activators of human kallikrein-7 zymogen. P49862. purified proKLK7, EDANS-DABCYL substrate fluorescence; 100% is mature enzyme control, 0% vehicle. activation, % at 7 µM. 0.9% of 370,000 active;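 active means activation above the mean of all tested compounds plus 3 SD, computed per campaign excluding outliers beyond control limits, cut at about 13% in these data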
SMARCA2 conf – SMARCA2 activation, confirmation screen; AID 652260; MG213 cells, MMTV-luciferase with dexamethasone, luminescence, overnight; MG213 cells expressing E1A, Rb sequestered; DMSO wells 0%, reference activator 100%; activation, % at 9.1 µM; shares compounds with SMARCA2 activ; 30% of 3,500 active;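 active means activation above its plate's cutoff, the mean activation of tested wells plus 3 SD, cut at about 7.9% in these data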
VP16 Luc act – GAL4-VP16 reporter activation counter-screen. shares compounds with SMARCA2 activ. HEK293 GAL4-VP16 pG5luc reporter, luciferase luminescence; scaled: DMSO wells 0%, SAHA wells 100%. activation, % at 9.1 µM. 41% of 3,500 active. AID 686939;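 active means activation above the solvent-only control well mean plus 3 SD, averaged across control plates, cut at about 5.2% in these data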
* marks the source's active call; other numbers are inactive results. Hits are enriched below; roughly 2.9% of the tested compounds scored in any of these assays.

How did Cc1ccc(CCNC(=O)CCS(=O)(=O)c2cc3c(cc2C)NC(=O)CO3)cc1 do in these assays?
FAS-TE inh: -6.2; SMARCA2 activ: 12.0*; GAA850 FXN act: 0.9; proKLK7 act: -0.2; SMARCA2 conf: 1.8; VP16 Luc act: -0.8

Results for S=C(c1ccc(-c2ccc(Br)cc2)o1)N1CCCCC1 ?
FAS-TE inh: 13.5; SMARCA2 activ: 8.1*; GAA850 FXN act: 5.5; proKLK7 act: -0.5; SMARCA2 conf: 15.6*; VP16 Luc act: 8.3*

What do the screens show for `S=C(NCc1ccco1)Nc1ccc(Cl)cc1Cl`?
FAS-TE inh: -0.5; SMARCA2 activ: -0.5; GAA850 FXN act: 4.7; proKLK7 act: 0.8

How did O=C(Nc1ccccc1)NC1CCCCCCC1 do in these assays?
FAS-TE inh: 4.3; SMARCA2 activ: 11.9*; GAA850 FXN act: 2.8; proKLK7 act: 0.0; SMARCA2 conf: 5.0; VP16 Luc act: 3.8

What do the screens show for `COc1ccc(O)c(C(c2c(C)[nH][nH]c2=O)c2c(C)[nH][nH]c2=O)c1`?
FAS-TE inh: 6.9; SMARCA2 activ: -1.6; GAA850 FXN act: -0.6; proKLK7 act: 0.1

What do the screens show for `Oc1ccc(-c2nc3ccccc3s2)c(O)c1`?
FAS-TE inh: 7.9; SMARCA2 activ: 13.6*; GAA850 FXN act: 3.9; proKLK7 act: -48.6; SMARCA2 conf: 5.8; VP16 Luc act: 10.3*

Results for Cc1cc(C)c(NC(=O)C2C(=O)Nc3ccccc3C(=O)N2C(C)(C)C)c(C)c1 (centres undefined) ?
SMARCA2 activ: -3.7; proKLK7 act: 0.6

What do the screens show for `COCCCNC(=S)Nc1ccc(N2CCCCC2)cc1`?
FAS-TE inh: -0.8; SMARCA2 activ: -2.7; GAA850 FXN act: -0.4; proKLK7 act: -0.3

How did CN(C)c1ncnc2c1nnn2C1OC(CO)C(O)C1O (centres undefined) do in these assays?
FAS-TE inh: -4.5; SMARCA2 activ: 12.9*; GAA850 FXN act: -0.6; proKLK7 act: 0.1; SMARCA2 conf: 16.7*; VP16 Luc act: -2.8

Results for COc1cc(C(=O)NCc2ccc(S(N)(=O)=O)cc2)ccc1OCC(=O)Nc1cccc(C(F)(F)F)c1 ?
FAS-TE inh: -4.9; SMARCA2 activ: 1.6; GAA850 FXN act: -1.8; proKLK7 act: 1.0

How did O=C(N/N=C/c1ccc(-c2ccccc2C(=O)O)o1)c1cccs1 do in these assays?
FAS-TE inh: -19.3; SMARCA2 activ: 8.6*; GAA850 FXN act: 7.0; proKLK7 act: 2.0; SMARCA2 conf: 1.0; VP16 Luc act: 2.7

Results for O=C(O)CC(c1cccc(C(F)(F)F)c1)N1CCS(=O)(=O)CC1 (centres undefined) ?
FAS-TE inh: -3.8; SMARCA2 activ: -0.6; GAA850 FXN act: -0.4; proKLK7 act: -0.7

How did Cc1cccc2nc3ccccc3cc12 do in these assays?
FAS-TE inh: 5.0; SMARCA2 activ: -3.0; GAA850 FXN act: 1.5; proKLK7 act: -25.2

What do the screens show for `O=C(COC(=O)c1c[nH]c2ccccc12)NC1CCCC1`?
FAS-TE inh: -4.4; SMARCA2 activ: -0.7; GAA850 FXN act: 3.1; proKLK7 act: -0.1

What do the screens show for `COc1ccc(C2=Nn3c(nnc3-c3ccncc3)SC2)cc1OC`?
FAS-TE inh: -7.6; SMARCA2 activ: 8.6*; GAA850 FXN act: 6.9; proKLK7 act: 0.1; SMARCA2 conf: 2.8; VP16 Luc act: 4.4

How did COc1ccc(OC)c(NC(=O)/C=C/c2ccccc2[N+](=O)[O-])c1 do in these assays?
FAS-TE inh: 8.2; SMARCA2 activ: -2.4; GAA850 FXN act: 3.5; proKLK7 act: -0.5

What do the screens show for `CCCCCN1CCCCC(NC(=O)C2CCCCC2)C1=O` (centres undefined)?
SMARCA2 activ: -1.2; proKLK7 act: -0.8

Results for CN(C(=O)c1ccccn1)c1nnc(-c2cccnc2)s1 ?
FAS-TE inh: -4.3; SMARCA2 activ: 1.7; GAA850 FXN act: 1.5; proKLK7 act: 3.4

What do the screens show for `Cn1c(=O)c2cc(NC(=O)NCCc3cccs3)ccc2n1-c1ccc(C(C)(C)C)cc1`?
FAS-TE inh: 35.6; GAA850 FXN act: -2.9

How did Cn1nc(/C=C/c2ccccc2)ccc1=O do in these assays?
FAS-TE inh: -0.1; SMARCA2 activ: 8.9*; GAA850 FXN act: 2.3; proKLK7 act: 0.7; SMARCA2 conf: 3.1; VP16 Luc act: 4.8

How did CCCCCCCCCc1conc1C(=O)/C=C/c1oc2c(c1C)CCC(C)C2 (centres undefined) do in these assays?
SMARCA2 activ: 9.0*; proKLK7 act: 1.2; SMARCA2 conf: -7.2; VP16 Luc act: 0.2

Results for Cn1c(SCc2cccc(F)c2)nnc1-c1ccccn1 ?
FAS-TE inh: -5.9; SMARCA2 activ: 9.9*; GAA850 FXN act: 4.9; proKLK7 act: -0.6; SMARCA2 conf: 6.9; VP16 Luc act: 6.3*

How did Cc1cccc(N=NC(=S)NNc2cccc(C)c2)c1 do in these assays?
FAS-TE inh: 0.2; SMARCA2 activ: 8.7*; GAA850 FXN act: 5.0; proKLK7 act: -1.1; SMARCA2 conf: 3.1; VP16 Luc act: 9.1*

How did Fc1cccc(/C=N/Nc2nccnc2Cl)c1 do in these assays?
FAS-TE inh: -3.8; SMARCA2 activ: 4.7; GAA850 FXN act: 3.6; proKLK7 act: 0.1

How did Cc1ccc(-c2nnn(CC(=O)N(CCCO)C(C(=O)NC3CCCC3)c3ccc(Cl)cc3)n2)o1 (centres undefined) do in these assays?
FAS-TE inh: 5.4; SMARCA2 activ: 0.4; GAA850 FXN act: 0.6; proKLK7 act: -0.1

Results for CN(C)c1cnn(-c2ccccc2)c(=O)c1Cl ?
FAS-TE inh: -11.1; SMARCA2 activ: 8.5*; GAA850 FXN act: 2.7; proKLK7 act: -0.1; SMARCA2 conf: 6.1; VP16 Luc act: 2.0

How did O=C(COC(=O)CC1CCCC1)Nc1cc2c(cc1Cl)C(=O)c1ccccc1C2=O do in these assays?
FAS-TE inh: -7.0; SMARCA2 activ: 8.1*; GAA850 FXN act: 4.2; proKLK7 act: -0.5; SMARCA2 conf: 8.6*; VP16 Luc act: 13.9*

Results for Cc1cc(O)c(-c2cc(C(=O)Nc3cccnc3)[nH]n2)cc1C ?
FAS-TE inh: -2.9; SMARCA2 activ: 5.6; GAA850 FXN act: 5.9; proKLK7 act: -0.1

What do the screens show for `CCC(=O)NCCc1nc2cc(NC(=O)COc3ccccc3)ccc2n1C`?
FAS-TE inh: -3.7; SMARCA2 activ: 0.9; GAA850 FXN act: 4.7; proKLK7 act: 0.1

Results for Cc1nc2ccc(C(=O)NCCCN3CCCC3=O)cn2c1N(C)C(=O)CCc1ccccc1 ?
FAS-TE inh: -10.8; SMARCA2 activ: -3.0; GAA850 FXN act: 0.5; proKLK7 act: 0.1

How did Cc1cccn2cc(-c3cccc(NC(=O)c4cccs4)c3)nc12 do in these assays?
FAS-TE inh: 7.5; SMARCA2 activ: 9.4*; GAA850 FXN act: 3.5; proKLK7 act: 1.7; SMARCA2 conf: 6.0; VP16 Luc act: 1.5
